From PubChem BioAssay (EPA / NIEHS)
Activity calls are given as the source filed them. How the source made its calls: active means hit-call score of the fitted dose curve at least 0.9, where 1 is the maximum; inactive means score below 0.9.

Experiments:
[1] = APR_HepG2_MitoMembPot_72hr: Apredica 72-hour HepG2 Assay for Mitochondrial Membrane Potential (AID 2282917); conditions: imaging, actives raise or lower the signal
In short: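 HepG2 cells exposed 72 h to compounds at 0.39–200 uM (0.5% v/v DMSO, duplicates); MitoTracker Red CMXRos 250 nM loaded 30 min before 3.7% formaldehyde fixation, imaged by HCS fluorescence. Bidirectional fit versus DMSO.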

[2] = APR_HepG2_MitoticArrest_72hr: Apredica 72-hour HepG2 Assay for Mitotic Arrest (AID 2282918); conditions: high-content imaging, actives raise or lower the signal
In short: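 Using high-content imaging of fixed HepG2 cells, phospho-histone H3 signal was measured following a 72 hr incubation with ten-point compound dilutions up to 200 uM. DMSO served as the negative control and baseline for bidirectional curve fitting.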

[3] = APR_HepG2_MicrotubuleCSK_72hr: Apredica 72-hour HepG2 Assay for Microtubule CSK Stabilty (AID 2282919); conditions: HepG2 microtubule cytoskeleton, high-content imaging, actives raise or lower the signal
In short: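 Ten-point dosing (0.39–200 uM, 0.5% DMSO) of HepG2 for 72 hr, with taxol as the cytoskeletal positive control. The cells were formaldehyde-fixed and then stained with alpha-tubulin/Cy5 and Hoechst. Imaging at 20x used a −2 um Z offset for tubulin.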

[4] = APR_HepG2_P-H2AX_24hr: Apredica 24-hour HepG2 Assay for H2AX Phosphorylation (AID 2282920); conditions: high-content imaging, actives raise or lower the signal
In short: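 Human HepG2 liver cells, treated 24 hr with test chemicals (0.39–200 uM, final DMSO 0.5% v/v), are fixed and co-stained for phospho-H2A.x and c-Jun with Hoechst. Imaged intensity is fitted in both directions against DMSO controls.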

[5] = APR_HepG2_StressKinase_72hr: Apredica 72-hour HepG2 Assay for Stress Kinase (AID 2282921); conditions: HepG2 stress kinase (phospho-c-Jun) imaging, actives raise or lower the signal
In short: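 Stress kinase signal reflects nuclear phospho-c-Jun staining in fixed, permeabilized cells exposed 72 h to compound at 0.39–200 uM; DMSO-normalized, fitted for increases or decreases.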

[6] = APR_HepG2_StressKinase_24hr: Apredica 24-hour HepG2 Assay for Stress Kinase (AID 2282922); conditions: HepG2 stress kinase (phospho-c-Jun) imaging, actives raise or lower the signal
In short: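 After 24 hr compound treatment (up to 200 uM, final DMSO 0.5% v/v), HepG2 cells are fixed and multiplex-labeled; phospho-c-Jun intensity is captured by high-content fluorescence imaging and analyzed relative to DMSO.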

[7] = APR_HepG2_p53Act_72hr: Apredica 72-hour HepG2 Assay for p53 Activation (AID 2282923); conditions: high-content imaging, actives raise or lower the signal;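 further: average cellular p53 protein immunofluorescence intensity in HepG2 cells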
In short: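 Fixed-cell p53 staining (sheep primary, Cy5 secondary) measured by fluorescence imaging following 72 hr treatment at 0.39–200 uM in 0.5% DMSO; DMSO served as negative control and baseline.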

[8] = APR_HepG2_MitoMass_72hr: Apredica 72-hour HepG2 Assay for Mitochondrial Mass (AID 2282924); conditions: high-content imaging, actives raise or lower the signal;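 further: MitoTracker Red CMXRos stain intensity per cell imaged as mitochondrial mass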
In short: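 Steps: treat HepG2 72 hr (0.39–200 uM, duplicate wells); load MitoTracker Red CMXRos, 250 nM, 30 min; fix with 3.7% formaldehyde, permeabilise with 0.5% Triton X-100; capture images, nuclei via Hoechst 33342; fit bidirectionally against DMSO.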

[9] = APR_HepG2_NuclearSize_72hr: Apredica 72-hour HepG2 Assay for Nuclear Size (AID 2282925); conditions: high-content imaging, actives raise or lower the signal
In short: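 Compounds (0.39–200 uM, final DMSO 0.5%) were applied to HepG2 for 72 hr. Cells were then formaldehyde-fixed, permeabilized and labelled with Hoechst 33342. Nuclear diameter was quantified from six images per well.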

[10] = ATG_CRE_CIS: Attagene CIS-FACTORIAL HepG2 Assay for human cAMP Responsive Element (CRE) binding protein 3 (AID 2282926); conditions: HepG2 CRE cis-reporter, Attagene multiplexed mRNA; actives raise or lower the signal
In short: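 Liver-derived HepG2, transfected with a CRE-containing reporter panel, exposed 24 h; transcript levels sized and quantified by capillary electrophoresis of labelled amplicons; signal changes either way referenced to vehicle.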

[11] = target: CCAAT/enhancer-binding protein beta (Homo sapiens) (UniProt P17676); assay: ATG_C_EBP_CIS: Attagene CIS-FACTORIAL HepG2 Assay for human CCAAT/Enhancer Binding Protein (C/EBP) beta (AID 2282927); conditions: HepG2 Attagene cis-factorial transcription factor reporter; actives raise or lower the signal
CCAAT/enhancer-binding protein beta (Homo sapiens), sequence (P17676 whole entry, looked up): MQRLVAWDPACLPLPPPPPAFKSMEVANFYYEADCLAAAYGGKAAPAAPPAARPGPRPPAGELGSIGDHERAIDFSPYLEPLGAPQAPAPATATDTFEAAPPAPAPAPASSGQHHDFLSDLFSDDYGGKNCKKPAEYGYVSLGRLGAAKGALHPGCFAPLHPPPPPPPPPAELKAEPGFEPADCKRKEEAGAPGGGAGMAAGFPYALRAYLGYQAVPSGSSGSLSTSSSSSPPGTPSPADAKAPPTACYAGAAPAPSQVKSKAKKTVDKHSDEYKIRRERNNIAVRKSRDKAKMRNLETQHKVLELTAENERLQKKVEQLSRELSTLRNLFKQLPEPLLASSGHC
In short: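 RT-PCR/capillary electrophoresis fluorescence of reporter mRNA, 24 h post-dose, in HepG2 cells carrying transfected cis-promoter reporter units. Bidirectional curve fitting against DMSO baseline captures gain or loss of signal.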

[12] = ATG_CMV_CIS: Attagene CIS-FACTORIAL HepG2 Assay for human CMV (Internal Marker) (AID 2282928); conditions: HepG2 CMV promoter reporter, transcription factor profiling; actives raise or lower the signal;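 further: endpoint acts as a background internal control marker rather than a target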
In short: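 Fluorescence intensity of RT-PCR-derived reporter fragments, resolved by capillary electrophoresis, gives the signal. HepG2 liver cells bearing transfected cis-element reporters were treated 24 h; activity in either direction was fit relative to DMSO-treated controls.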

[13] = ATG_DR4_LXR_CIS: Attagene CIS-FACTORIAL HepG2 Assay for human Liver X Receptor (LXR), DR4 submotif (AID 2282929); conditions: HepG2 Attagene DR4 cis-reporter, mRNA transcription; actives raise or lower the signal
In short: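 HepG2, transient MRTU transfection, cis-element (DR4) promoter; 24 h compound exposure; total RNA → oligo(dT) RT → PCR → 6-FAM primer extension → HpaI cut → CE. Gain/loss vs DMSO, bidirectional fit.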

[14] = target: Aryl hydrocarbon receptor (Homo sapiens) (UniProt P35869); assay: ATG_Ahr_CIS: Attagene CIS-FACTORIAL HepG2 Assay for human Aryl Hydrocarbon Receptor (Ahr) (AID 2282930); conditions: HepG2 AhR cis-factorial reporter transcription; actives raise or lower the signal
Aryl hydrocarbon receptor (Homo sapiens), sequence (P35869 whole entry, looked up): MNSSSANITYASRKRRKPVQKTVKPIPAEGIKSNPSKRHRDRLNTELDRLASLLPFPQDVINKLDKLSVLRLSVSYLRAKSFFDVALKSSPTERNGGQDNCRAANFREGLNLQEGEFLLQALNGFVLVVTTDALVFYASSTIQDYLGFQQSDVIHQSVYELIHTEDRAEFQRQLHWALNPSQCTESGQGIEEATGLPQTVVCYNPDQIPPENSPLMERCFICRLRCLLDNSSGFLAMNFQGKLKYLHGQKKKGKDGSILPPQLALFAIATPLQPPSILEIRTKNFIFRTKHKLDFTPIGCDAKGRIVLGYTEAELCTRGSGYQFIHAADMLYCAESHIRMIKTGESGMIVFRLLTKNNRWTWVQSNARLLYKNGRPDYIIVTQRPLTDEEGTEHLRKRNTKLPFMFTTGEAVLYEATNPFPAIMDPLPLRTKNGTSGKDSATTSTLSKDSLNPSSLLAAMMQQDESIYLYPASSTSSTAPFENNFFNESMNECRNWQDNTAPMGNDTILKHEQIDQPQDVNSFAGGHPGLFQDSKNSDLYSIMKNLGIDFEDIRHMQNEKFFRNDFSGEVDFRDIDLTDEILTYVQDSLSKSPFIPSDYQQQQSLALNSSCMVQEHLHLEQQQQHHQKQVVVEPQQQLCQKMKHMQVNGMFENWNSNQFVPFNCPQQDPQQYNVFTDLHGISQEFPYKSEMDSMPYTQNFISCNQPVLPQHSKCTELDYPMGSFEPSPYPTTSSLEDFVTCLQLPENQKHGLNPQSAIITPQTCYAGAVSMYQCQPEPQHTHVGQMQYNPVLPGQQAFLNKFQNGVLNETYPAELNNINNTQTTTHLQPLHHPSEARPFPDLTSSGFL
In short: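 HepG2 cells transiently transfected with cis-element-driven multiplexed reporter transcription units; endogenous transcription factor activity measured as reporter mRNA 24 h after dosing. RT-PCR, 6-FAM labelling, HpaI digestion, capillary electrophoresis; bidirectional fitting versus DMSO baseline.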

[15] = ATG_AP_1_CIS: Attagene CIS-FACTORIAL HepG2 Assay for human Activator Protein 1 (AP-1) (AID 2282931); conditions: HepG2 Attagene cis-factorial AP-1 reporter mRNA; actives raise or lower the signal
In short: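 Transient MRTU transfection of HepG2 → 24 h chemical treatment → RNA isolation, RT-PCR, 6-FAM labelling, HpaI digest → capillary electrophoresis. Fit: bidirectional, DMSO negative control.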

[16] = ATG_AP_2_CIS: Attagene CIS-FACTORIAL HepG2 Assay for human Activator Protein 2 (AP-2) (AID 2282932); conditions: HepG2 AP-2 cis-reporter, Attagene transcription factor profiling; actives raise or lower the signal
In short: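 Assay in transfected HepG2 with promoter-regulated reporters, 24 h incubation after dosing. Signal is reporter mRNA fluorescence (RT-PCR, capillary electrophoresis), analysed for both increases and decreases relative to DMSO controls.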

[17] = ATG_BRE_CIS: Attagene CIS-FACTORIAL HepG2 Assay for human Bone Morphogenetic Protein (BMP) Response Element (BRE) (AID 2282933); conditions: HepG2 BMP response element reporter, Attagene transcription factor profiling; actives raise or lower the signal
In short: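 Fluorescence-labelled reporter cDNA fragments, separated by capillary electrophoresis, gave the signal for this component of a 52-readout multiplex. HepG2 cells were transfected, exposed to chemicals for 24 h, and compared with DMSO using bidirectional fitting.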

[18] = target: Retinoic acid receptor alpha (Homo sapiens) (UniProt P10276); assay: ATG_DR5_RAR_CIS: Attagene CIS-FACTORIAL HepG2 Assay for human Retinoic Acid Receptor Alpha (RARE), DR5 submotif (AID 2282934); conditions: HepG2 Attagene cis-factorial RARE DR5 reporter, mRNA; actives raise or lower the signal
Retinoic acid receptor alpha (Homo sapiens), sequence (P10276 whole entry, looked up): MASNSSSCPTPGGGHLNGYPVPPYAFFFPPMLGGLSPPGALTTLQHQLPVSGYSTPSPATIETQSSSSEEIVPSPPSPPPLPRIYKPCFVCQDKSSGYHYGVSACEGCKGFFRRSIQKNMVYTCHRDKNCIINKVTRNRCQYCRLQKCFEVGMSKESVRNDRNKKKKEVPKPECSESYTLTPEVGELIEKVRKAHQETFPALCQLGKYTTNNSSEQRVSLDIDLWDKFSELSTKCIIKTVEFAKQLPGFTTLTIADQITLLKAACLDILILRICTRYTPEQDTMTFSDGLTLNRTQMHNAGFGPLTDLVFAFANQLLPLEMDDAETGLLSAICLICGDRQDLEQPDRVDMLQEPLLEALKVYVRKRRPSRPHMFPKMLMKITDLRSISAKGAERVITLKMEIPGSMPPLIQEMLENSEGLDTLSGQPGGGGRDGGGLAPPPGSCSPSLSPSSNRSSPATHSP
In short: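 HepG2 cells transiently transfected with multiplexed reporter units under cis (DR5 RARE) promoters, so endogenous transcription factor activity is measured. After 24 h compound exposure, reporter mRNA is quantified by RT-PCR with fluorescent labelling and capillary electrophoresis; bidirectional fitting versus DMSO.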

[19] = APR_HepG2_P-H2AX_72hr: Apredica 72-hour HepG2 Assay for H2AX Phosphorylation (AID 2282916); conditions: imaging, actives raise or lower the signal;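 further: phospho-histone H2A.x immunostain intensity per cell marking DNA damage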
In short: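 Phospho-H2A.x imaging endpoint in HepG2 after 72 hr compound exposure (0.39–200 uM, duplicate wells). Activity derived by bidirectional curve fitting with DMSO as baseline.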

Measured: AC50

OC(Cn1cncn1)(Cn1cncn1)c1ccc(F)cc1F
not listed: [18] | [19]
inactive: all other assays above

CCCOc1ccc(S(=O)(=O)N2CCN(CC)CC2)cc1-c1nc2c(CC)n(Cc3ccccn3)nc2c(=O)[nH]1
active: [2] 90.2 µM | [13] 150 µM
not listed: [7] | [19]
inactive: all other assays above

CCCCCCCC/C=C\CCCCCCCC(=O)OC[C@@H](O)[C@H]1OC[C@H](O)[C@H]1O
not listed: [4] | [14]
inactive: all other assays above

CCCCN1C(=O)[C@@H]([C@H](O)C2CCCCC2)NC(=O)C12CCN(Cc1ccc(Oc3ccc(C(=O)O)cc3)cc1)CC2
active: [2] 54.3 µM | [4] 67.8 µM | [5] 39.9 µM | [7] 38.7 µM | [11] 32.9 µM | [13] 71.5 µM
not listed: [14] | [18] | [19]
inactive: all other assays above

c1ccc2cc3ccccc3cc2c1
active: [19] 112 µM
not listed: [1] | [2] | [3] | [4] | [8]
inactive: all other assays above

CCCCCCOC(=O)CC(CC(=O)OCCCCCC)(OC(=O)CCC)C(=O)OCCCCCC
not listed: [7] | [19]
inactive: all other assays above

O=C(O)c1ccc2c(c1)nc(C(=O)NC1CCN(C3CC3)CC1)n2Cc1cc(-c2ccc(Cl)s2)on1
not listed: [4] | [14] | [18]
inactive: all other assays above
